Data reported in PubChem BioAssay (EPA / NIEHS).
Calls of active or inactive are those of the source. The calls were made as follows: active = hit-call score of the fitted dose curve at least 0.9, where 1 is the maximum; inactive = score below 0.9.

What follows are compounds tested on Intercellular Adhesion Molecule 1 (ICAM1), ICAM1 (gene 3383) (assay: BSK_KF3CT_ICAM1: BioMAP Diversity Plus: KF3CT Assay for Intercellular Adhesion Molecule 1 (ICAM1) Biomarker Activity (AID 2283067)). Conditions: primary human keratinocytes with fibroblasts; actives raise or lower the signal.
In short: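 Bidirectional curve fitting against a DMSO baseline was applied to ICAM-1 ELISA signal from primary human skin co-cultures harvested 24 h after treatment, with SRB staining of parallel wells for overt cytotoxicity.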
In the case of `C=CC(=C)CCC=C(C)C`, the outcome is reported as “inactive”.
For `CC(C)=CCCC(C)=CC=O`, the outcome was “inactive”.
With `CC(C)=CCC/C(C)=C/CO` the outcome was “inactive”.
For `C=CCCCCCCCCC(=O)O`, the outcome was “inactive”.
In the case of `CC(=O)OCCC(C)C`, the outcome is reported as “inactive”.
In the case of `CC(C)=CCC/C(C)=C\CO`, the outcome is reported as “inactive”.
For `O=C(NS(=O)(=O)/C=C/c1ccccc1)c1ccc(F)cc1Cl`, the outcome was “inactive”.
For `Clc1nc(Cl)c(Cl)c(Cl)c1Cl`, the outcome was “inactive”.
`Fc1ccccc1[C@@H](F)COC1CCC(Nc2ncnc3[nH]ncc23)CC1` (stereo partly drawn) was tested, and the outcome was “inactive”.
For `CC[C@H](C)C(=O)O[C@H]1C[C@@H](C)C=C2C=C[C@H](C)[C@H](CC[C@@H]3C[C@@H](O)CC(=O)O3)[C@H]21`, the AC50 was 33.6 µM (active).
In the case of `CCCCC(CC)COC(=O)CCCCCCCCC(=O)OCC(CC)CCCC` (stereo not drawn), the outcome is reported as “inactive”.
With `CCCCC(CC)COC(=O)c1ccc(C(=O)OCC(CC)CCCC)cc1` (stereo not drawn) the outcome was “inactive”.
With `O=C(O)c1cccc(Oc2ccccc2)c1` the outcome was “inactive”.
In the case of `O=C(CCCCCCCCc1cccnc1)N1CCC(C=C(c2ccccc2)c2ccccc2)CC1`, the AC50 is reported as 16.6 µM (active).
`CCC(C)(C)C(=O)O[C@H]1C[C@@H](C)C=C2C=C[C@H](C)[C@H](CC[C@@H]3C[C@@H](O)CC(=O)O3)[C@H]21` was tested, and the AC50 was 31.2 µM (active).
`COCCOc1cc2cc(C(=O)NC3CCN(C(C)C)CC3)n(CC(=O)Nc3ccc(Cl)cn3)c2cn1` was tested, and the outcome was “inactive”.
In the case of `CC(=O)OC[C@H]1O[C@@](COC(C)=O)(O[C@H]2O[C@H](COC(C)=O)[C@@H](OC(C)=O)[C@H](OC(C)=O)[C@H]2OC(C)=O)[C@@H](OC(C)=O)[C@@H]1OC(C)=O`, the outcome is reported as “inactive”.
For `NC(=O)NO`, the outcome was “inactive”.
